# Nrf2 activator = qHTS of Nrf2 Activators. AREc32 ARE-luciferase reporter (MCF7-derived line), luminescence, 24 h. Potency, µM (titrated, usually from 46.1 µM), without a hit: at the highest dose activation, usual class: activators. 410,000 tested, 0.31% active. AID 624171, 2012; further: % of control where 0% means no effect; nearly all actives have a fitted effect of over 65% in size
#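 Steps: seed AREc32_Fluc cells (1000/well, 5% FBS OPTI-MEM); incubate overnight at 37 deg C; add 23 nL compound; incubate 24 hr; add Steady-Glo; hold 30 min RT; read luminescence.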
# Nrf2 inh = Nrf2 qHTS screen for inhibitors | A549 ARE-Fluc reporter, luciferase luminescence, 18-24 h | Potency, µM (highest dose often 46 µM), inactives show top-dose activity change, negative = inhibition, most hits filed as inhibitors | 360,000 tested, 2.1% active | AID 504444, 2011; further: on the % scale 0 is the no-effect control and ±100 the full control effect; nearly all actives have a fitted effect of over 60% in size
#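 Nrf2 activity is the BugLite luminescence, read 15 min after reagent at room temperature, following CellTiter-Fluor cytotoxicity readout (30 min, 37C). Compound titrations were applied for 18-24 h to 5000 A549 ARE_Fluc cells/well in 5% FBS OPTI-MEM.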
# mIDH1 inhibitor = qHTS for Inhibitors of mutant isocitrate dehydrogenase 1 (IDH1): qHTS; Isocitrate dehydrogenase [NADP] cytoplasmic (Homo sapiens), O75874; IDH1-R132H enzyme, NADPH consumption, diaphorase/resazurin fluorescence; Potency, µM (highest dose often 76.6 µM), for inactives: top-dose activity change, negative = inhibition, hits mostly inhibitors; 390,000 tested, 0.093% active; AID 602179, 2012; further: on the % scale 0 is the no-effect control and ±100 the full control effect; nearly all actives have a fitted effect of over 65% in size
# Target sequence (O75874 whole entry R132H, stated change not applied): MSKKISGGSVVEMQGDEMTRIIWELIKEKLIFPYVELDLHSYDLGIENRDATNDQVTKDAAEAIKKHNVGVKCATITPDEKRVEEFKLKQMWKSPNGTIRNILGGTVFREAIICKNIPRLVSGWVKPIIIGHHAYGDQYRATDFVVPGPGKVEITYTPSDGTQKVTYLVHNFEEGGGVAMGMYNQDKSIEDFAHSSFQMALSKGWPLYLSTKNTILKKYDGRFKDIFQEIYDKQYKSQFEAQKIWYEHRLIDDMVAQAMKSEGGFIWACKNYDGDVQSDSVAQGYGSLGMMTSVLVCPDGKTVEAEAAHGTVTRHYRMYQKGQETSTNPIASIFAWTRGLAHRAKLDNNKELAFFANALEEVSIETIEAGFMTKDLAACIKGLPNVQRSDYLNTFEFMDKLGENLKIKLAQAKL
#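 IDH1-R132H (0.5 ug/mL dispensed) in pH 7.5 Tris buffer was preincubated 30 min with compound, then given a substrate mix of 0.016 mM NADPH and 2 mM alpha-KG for 80 min at room temperature; remaining NADPH was read by diaphorase/resazurin fluorescence.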
# ELG1 repair inh = qHTS screen for small molecules that inhibit ELG1-dependent DNA repair in human embryonic kidney (HEK293T) cells expressing luciferase-tagged ELG1. HEK293T ELG1-luciferase reporter, luminescence, 16 h; DNA damage induced by 5-fluorouridine. Potency, µM (series often up to 46.1 µM), for inactives: at the top dose activity change, negative = inhibition, most hits filed as inhibitors. 330,000 tested, 2.3% active. AID 504467, 2011; further: on the % scale 0 is the no-effect control and ±100 the full control effect; nearly all actives have a fitted effect of over 55% in size
#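 Cells (2,000 per well) received 5-fluorouridine plus test compound or DMSO and were incubated 16 hr at 37 °C, 5% CO2. Luciferase activity was read by luminescence 30 min after ONE-Glo addition; signal suppression marked inhibition of damage-induced ELG1 function.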
# A549 tox = Nrf2 qHTS screen for inhibitors: counterscreen for cytotoxicity. A549 ARE-Fluc cells, CellTiter-Fluor viability, 18-24 h. Potency, µM (doses to about 46 µM), inactives show at the top dose activity change, negative = cytotoxicity, hits mostly inhibitors. 390,000 tested, 0.16% active. AID 504648, 2011; further: on the % scale 0 is the no-effect control and ±100 the full control effect
#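 A549 ARE_Fluc cells in 5% FBS OPTI-MEM were exposed to compounds in concentration-response for 18-24 h at 37 deg C. Viability was read by CellTiter-Fluor fluorescence (Ex 405/Em 525) after 30 min, before the luciferase read.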
# Active calls of the source: *; ? = inconclusive; . = not tested or not shown; [ ] = remark or other dose. Only some compounds are listed: those with a hit (about 3.8% of all), similar ones and a draw of the others. The call rests on the fitted dose curve; in most records, active means well fitted curve in the direction sought with a large enough effect; inconclusive means small, poorly fitted or top-dose-only effect, or another doubt; inactive means no such curve, though single readings can be large; an effect the other way counts as inactive or inconclusive. Potency means the concentration at half of the fitted maximal effect.
SMILES,Nrf2 activator,Nrf2 inh,mIDH1 inhibitor,ELG1 repair inh,A549 tox
CCc1noc(C)c1C(=O)Oc1ccc(N(C)S(=O)(=O)c2ccc(C)cc2)cc1,1%,?,4%,?,-6%
O=C(Nc1ccc(Br)cc1)c1ccc(F)c(S(=O)(=O)NCc2cccs2)c1,4%,12µM*,-5%,?,-3%
CC(=O)C(=Cc1ccc(-c2ccccc2)cc1)C(=O)c1ccccc1,-3%,.,.,.,.
O=C1NC(=S)N/C1=C/c1ccc2c(c1)OCO2,-1%,13µM*,-7%,-21%,?
Cc1cc2c(s1)c1cnn(Cc3cccc(C)c3F)c(=O)c1n2C,.,5%,.,.,2%
Cc1ccc(CONC(=O)c2cccc(C)c2)cc1,6%,?,3%,?,11%
COc1ccccc1NC(=O)c1ccccc1NC(=O)c1ccccn1,0%,-26%,-2%,-15%,-1%
Cc1ccc(CNC(=O)CS(=O)(=O)Cc2nc(-c3ccccc3C)oc2C)cc1,0%,?,7%,.,-17%
COC(=O)CNC(c1ccccc1)c1cc(C)ccc1NC(=O)c1cccc(Cl)c1 (stereo not drawn),0%,-9%,2%,18µM*,-1%
CCCCCCOc1ccc(C2C(=O)N(C3CCCCC3)CC(=O)N2CCC)cc1 (stereo not drawn),1%,.,0%,.,-14%
Cc1ccc(NC(=O)Cn2nc(C)c3nn(-c4ccc(Cl)cc4)c(C)c3c2=O)cc1C,0%,.,-1%,.,-20%
Cc1ccc(-c2csc(NC(=O)CCNC(=O)c3ccc(Cl)cc3)n2)cc1,0%,3%,-12%,-4%,-1%
CC(C)(C)c1cc[n+](C2=C([O-])c3ccccc3C(=O)/C2=N\S(=O)(=O)c2ccccc2)cc1,0%,11%,1%,15µM*,-4%
CCc1ccc(CN(C(=O)c2ccco2)C2CCS(=O)(=O)C2)cc1 (stereo not drawn),0%,-23%,3%,4%,-1%
Cc1cc(C)cc(NC(=O)N2CCN3CCCCC3C2)c1 (stereo not drawn),0%,?,10%,.,14%
O=C(C1=C[C@H](c2ccc3c(c2)OCO3)C[C@H](OCc2ccc(CO)cc2)O1)N1CCN(Cc2ccc3c(c2)OCO3)CC1,7%,21µM*,8%,16µM*,-7%
CCOc1ccc(S(=O)(=O)NCc2ccco2)c2ccccc12,13µM*,5%,15%,2%,0%
CN(CC(=O)Nc1ccc(F)cc1F)S(=O)(=O)c1cccc2nsnc12,0%,-10%,6%,.,0%
CN(C)c1ccc(C=C2C=Cc3ccccc32)cc1,3%,?,7%,.,-20%
CC(=O)N1CCc2cc(S(=O)(=O)CCC(=O)N3CCc4ccccc4C3)ccc21,0%,?,-6%,-2%,28%
Cc1cccc(C)c1NC(=O)c1ccc2c(c1)N(Cc1cccc(Cl)c1)C(=O)c1ccccc1S2=O (stereo not drawn),0%,1%,10%,.,1%
COc1cccc(CC(NC(C)=O)C(=O)NC2CCN(C(=O)c3ccc(Cl)cc3)CC2)c1OC (stereo not drawn),-1%,1%,1%,-3%,0%
CC(=O)Nc1cc(OC(C)=O)c2nonc2c1OC(C)=O,-3%,15µM*,11%,?,?
Cc1oc2c(c1C(=O)N1CCC(C)CC1)C(=O)c1ccccc1C2=O,-4%,26µM*,-11%,?,?
C[C@@H]1CN([C@H](C)CO)C(=O)CCCn2nncc2CO[C@@H]1CN(C)C(=O)C1CC1,-1%,.,-1%,.,.
SMILES,Nrf2 activator,Nrf2 inh,mIDH1 inhibitor,ELG1 repair inh,A549 tox
CC(C)Cc1cc(C(=O)N2N=C(C(F)F)CC2(O)C(F)F)c2ccccc2n1 (stereo not drawn),-1%,?,2%,?,-21%
CCN(CC)CCNC(=O)c1ccc2c(=O)n3nc(Nc4ccccc4OC)sc3nc2c1,8%,?,9%,.,15µM*
CCN1/C(=C/C=C/C=C/C=C/c2sc3ccccc3[n+]2CC)Sc2ccccc21,2%,21µM*,-7%,?,?
Cc1cc([N+](=O)[O-])cc2c1-c1ncccc1C2=Nc1ccccc1,0%,-2%,6%,20%,2%
CC(C)(C)C1CCC(C(=O)Nc2ccc(N3CCOCC3)cc2N2CCOCC2)CC1 (stereo not drawn),0%,4%,-3%,15µM*,2%
CC[C@]12c3[nH]c4cc(CCC(=O)N(C)C)ccc4c3CCN1C(=O)[C@@H](CC(=O)NC/C=C(\C)CCC=C(C)C)C[C@@H]2C(=O)N1CCN(C(=O)C2CC2)CC1,7%,-27%,-10%,?,-13%
C=C(C)Cn1c(N2CCN(c3ccc(OC)cc3)CC2)nc2c1c(=O)n(C)c(=O)n2C,2%,23µM*,6%,?,-23%
CC(=O)C(=Cc1ccc(C(=O)O)cc1)C(C)=O,2%,-4%,1%,6%,-9%
O=C(COc1ccc2c(-c3ccccc3)cc(=O)oc2c1)Nc1ccc(CCO)cc1,3%,10µM*,5%,?,-9%
CC(=O)c1ccc(OCc2cc(C(=O)N(C)Cc3cc(C)no3)no2)cc1,2%,?,2%,?,1%
COC(=O)c1ccccc1NC(=S)N(Cc1ccc2c(c1)OCO2)Cc1cc2ccc(OC)cc2[nH]c1=O,0%,-12%,3%,7.3µM*,7%
O=C(Nc1ccccc1F)c1ccc([N+](=O)[O-])s1,3%,?,13%,23µM*,?
CCOc1cc(C(=O)NCCN2C(=O)S/C(=C\c3cccnc3)C2=O)cc(OCC)c1OCC,-1%,-7%,1%,18µM*,5%
Cc1ccc(C(=O)N2CCN(c3ccc(NC(=O)c4cccs4)cc3)CC2)cc1,2%,-7%,-1%,9.2µM*,-4%
COc1ccc(Cc2noc(CN3CCN(Cc4cccc(Cl)c4)CC3)n2)cc1OC,0%[9.22 µM],?,0%,23µM*,1%
Cc1cc(C)cc(NC(=O)c2ccc(Cn3nc(C)c(Cl)c3C)o2)c1,0%,-13%,0%,21µM*,-9%
CC(OC(=O)c1ccccc1Nc1ccc(SC(F)F)cc1)C(N)=O (stereo not drawn),3%,26µM*,-1%,7%,-3%
CC1CCN(C(=O)C2CCC(=O)N(Cc3ccc(Cl)cc3)C2)CC1 (stereo not drawn),0%,?,10%,3%,-4%
COc1ccccc1C(=O)Nc1ccnn1C1CCN(Cc2cc(C)c(C)cc2C)CC1,1%,-18%,3%,23µM*,-18%
CCc1ccc(S(=O)(=O)Nc2cccc(C3OCCCO3)c2)cc1,0%,10µM*,2%,12µM*,-2%

# Screens deposited in PubChem by National Center for Advancing Translational Sciences (NCATS).
